# Results: the supplement of paper PMC3334620
# Over roughly 33,000 sequences, “E-score (-0.5 to 0.5)” has its median near -0.012; the highest 2% begin near 0.27. The list comes from a sample in which the highest values are over-represented; it also holds similar and randomly drawn sequences.
# Biological target: T1, Vhr1 (UniProt P40522)
# T1 sequence: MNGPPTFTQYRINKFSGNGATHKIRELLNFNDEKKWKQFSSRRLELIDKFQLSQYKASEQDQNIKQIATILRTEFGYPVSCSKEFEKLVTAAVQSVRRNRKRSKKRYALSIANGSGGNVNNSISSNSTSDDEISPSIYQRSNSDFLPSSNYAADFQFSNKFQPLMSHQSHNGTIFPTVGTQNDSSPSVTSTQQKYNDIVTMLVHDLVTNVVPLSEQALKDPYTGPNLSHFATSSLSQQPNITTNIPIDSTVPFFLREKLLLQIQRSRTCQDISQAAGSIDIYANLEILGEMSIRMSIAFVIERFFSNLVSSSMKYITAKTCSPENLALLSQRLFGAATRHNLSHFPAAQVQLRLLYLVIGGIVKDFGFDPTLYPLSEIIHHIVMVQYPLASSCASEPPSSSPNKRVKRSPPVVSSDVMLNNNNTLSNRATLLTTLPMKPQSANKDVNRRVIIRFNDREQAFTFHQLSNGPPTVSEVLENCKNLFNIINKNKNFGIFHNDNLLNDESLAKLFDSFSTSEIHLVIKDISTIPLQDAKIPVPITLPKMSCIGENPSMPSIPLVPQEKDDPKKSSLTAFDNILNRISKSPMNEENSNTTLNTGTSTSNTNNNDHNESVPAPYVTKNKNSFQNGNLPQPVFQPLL
# Test: PBM E-score (8-mer binding enrichment) (E-score (-0.5 to 0.5)); higher = stronger / more preferred TF binding
# Settings: protein concentration: 200 nM; construct: GST-full length
# Outline: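 Masliner-normalised scans of fluorescent anti-GST signal were the basis for scoring. That signal came from GST-tagged yeast transcription factors applied at about 100-200 nM to double-stranded universal all-10-mer Agilent arrays on fresh or once-stripped slides. Each ungapped eight-base word, pooled with its reverse complement, received an E-score from the Universal PBM Analysis Suite.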
row,Sequence,PBM E-score
1,CTCAGTCA,0.362
2,AGACTACT,0.216
3,GACTATGA,0.289
4,AGTCACAA,0.391
5,TACTGCAA,-0.0559
6,CCCGCGGA,-0.0501
7,ACACACCG,0.223
8,ATCTGATC,0.085
9,GATACATA,0.332
10,TAGAATCA,0.185
11,TACAGTCA,0.294
12,TACGTCAA,-0.139
13,ACGTGACA,-0.197
14,ACGTGTTC,-0.219
15,CAGTCAAA,-0.0678
16,CTGTCACA,0.025
17,TGCGCGCA,0.29
18,GCTCATCC,0.0555
19,ATCAGCTA,0.0387
20,GATTCGCA,0.276
21,AGGGTCAC,-0.0656
22,GACTATAC,0.322
23,GGTGATGA,0.233
24,ACGAGTCT,0.0718
25,GAGTGTGA,0.278

row,Sequence,PBM E-score
1,ATGAGTCG,0.462
2,GTTGATAA,0.109
3,CAAGCAAG,-0.0582
4,ATGTCTCC,0.175
5,GGTGTCCA,-0.0191
6,ATCCACCA,0.113
7,CGCCAAGA,-0.0615
8,ACTACCAC,0.175
9,CACCCTGA,0.245
10,CAGTCGCC,0.147
11,ACCATAGG,0.0531
12,ACATTGAC,0.0886
13,CTTGAGTC,0.333
14,GCACAAGC,0.0452
15,AGACTCCA,0.133
16,CACTCCTC,0.183
17,GTTCAAAC,-0.0829
18,AACTCGTA,0.0622
19,AACTTTTG,-0.205
20,AAGAGGTA,0.0122
21,CTAGTCGC,0.0967
22,AGAAGATA,-0.193
23,GAGTCGGA,0.416
24,AGTGGGAC,0.0716
25,CCACGTCA,-0.165

row,Sequence,PBM E-score
1,CGACTCTC,0.278
2,GCTGGTAA,-0.148
3,ATTAGTGG,0.141
4,CCCGACTC,0.426
5,GGCGGGAA,-0.0569
6,GTTGCCTA,-0.162
7,AGTATATC,0.0944
8,CAACCCGG,-0.116
9,ATTAGTCA,0.381
10,ACTCCGAA,0.116
11,ACCCACCA,0.296
12,GGTCATTA,-0.0362
13,CGGGTCAG,0.204
14,AGGGAGTC,0.343
15,GCTCATGA,0.16
16,ACCCACAT,0.271
17,ACAATATG,0.325
18,CTTAAGTA,-0.199
19,CCAGTCGC,0.13
20,CGGAGTGC,0.139
21,GCTCTGCA,-0.201
22,CCACACCC,0.197
23,AGTCAGGC,0.404
24,GTCACGTA,0.13
25,TAGCCTGA,0.0109

row,Sequence,PBM E-score
1,CATAACGA,0.0162
2,AATCATAA,0.131
3,AATCACGA,0.159
4,ACGATTGA,0.0265
5,AATGACGA,-0.0492
6,CTAGCAAA,0.00326
7,ACCTGGAC,0.0512
8,CATCACAA,0.0244
9,ATTCAGGG,0.108
10,AAGCTTCC,-0.37
11,GAACTAGC,-0.118
12,AATCAGGG,0.133
13,CGCGCGCA,0.259
14,CAACTTGG,0.0538
15,CAGACTGC,0.00779
16,CTTCTGCA,-0.194
17,ACTCAATC,0.293
18,TAATCGTA,0.114
19,AGATATGA,0.161
20,CTCTGGAC,0.0126
21,AACTATAC,0.114
22,GCTTAGTA,-0.171
23,CCAGCCAA,-0.119
24,GCCCGCCC,0.137
25,CCGCGCGC,0.258

row,Sequence,PBM E-score
1,AAGTCAAC,-0.00442
2,ATGGAATC,0.28
3,GGATTCAA,-0.0312
4,CTCAGTCC,-0.0479
5,CAACGCTA,-0.125
6,AAGTCAAG,-0.156
7,CAATCATA,0.317
8,GCGACTCC,0.414
9,CCATGAGA,0.191
10,CCATCATA,0.0955
11,GATAATGC,0.114
12,TCTCAACA,0.113
13,CCAGACAC,-0.0651
14,GTGAATGA,0.0662
15,CACCCTCA,0.0412
16,AACGAGTT,-0.117
17,CCGCCCGG,0.0777
18,CTGACCCA,0.0712
19,ATACTCAA,0.178
20,TATAGGAA,0.0238
21,ACTCACCT,0.244
22,CGTCGACG,0.161
23,AGTCACAT,0.402
24,GGTCACCA,-0.102
25,ACGATGCC,-0.257

row,Sequence,PBM E-score
1,GAACGATA,-0.0543
2,AACTCCTA,0.017
3,GATGCTGA,0.0169
4,AGCTGACC,0.116
5,CCCTAGCC,-0.184
6,ACTCCGAT,0.1
7,AAAGGTCA,-0.173
8,CTTTATCA,-0.157
9,GGCAAGAC,-0.138
10,CCGACTCC,0.45
11,ATTCACTG,-0.0337
12,AGTCGCTG,0.216
13,CTGGGCTC,-0.135
14,ACCCCACC,0.385
15,ACATAGTA,0.188
16,CTTGAGGC,-0.174
17,AATCACCA,0.33
18,GCTAGTCA,0.284
19,TCCTGACA,0.107
20,AATGCTAC,0.072
21,AGATCCCT,-0.142
22,GAATCACA,0.341
23,ATCACCCC,0.199
24,CTCACCTA,0.103
25,ATCTCCAT,0.0116

row,Sequence,PBM E-score
1,GCGGGCTA,-0.119
2,CCGAATCA,0.288
3,CTGGGTGA,0.275
4,CACCTACC,-0.125
5,GAGCGACC,-0.162
6,AGTTACAT,-0.043
7,GACCCAGA,0.0388
8,GGCCACTA,-0.00131
9,ACGCTAGC,-0.322
10,ACCGCGCC,-0.0598
11,AGTCACTC,0.428
12,ACGTCACC,-0.0531
13,CCATCATC,0.138
14,AACTCACC,0.224
15,CGCGACGC,-0.00297
16,ACATCTAC,0.155
17,ATTCGAGC,-0.0346
18,AGAATAGG,0.026
19,CGAGTCCA,-0.0942
20,ATCATATC,0.3
21,AATTAATA,0.102
22,CTACCTGC,-0.0175
